Test results: PubChem BioAssay (Tox21)
Values without a mark were called inactive. Results filed as inconclusive are left out. Activity calls are given as the source filed them. Unless noted, the call rests on the fitted dose curve; in most records, active means well fitted curve in the direction sought with a large enough effect in the repeat runs; inconclusive means weak or mixed curves; inactive means no such curve, though single readings can be large; an effect the other way counts as inactive or inconclusive.

test: qHTS assay for small molecule agonists of the p53 signaling pathway (AID 651631; calls by dose curve; further: nearly all actives have a fitted effect of over 15% in size); conditions: HCT-116 p53RE-bla reporter, beta-lactamase FRET ratio, 16 h; series mostly up to 73.3 µM; activation: at the top concentration
Summary of the method: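 We treat p53RE-bla HCT-116 cells with compounds for 16 h at 37 °C, add LiveBLAzer B/G FRET substrate for 2 h at room temperature, and measure fluorescence intensity.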
On the % scale 0 is the no-effect control and ±100 the full control effect.

| Compound | Potency | activation [%] |
| --- | --- | --- |
| C[C@]12N[C@H](Cc3ccccc31)c1ccccc12 | inactive |  |
| CCCCCN(C)CCC(O)(P(=O)(O)O)P(=O)(O)O |  | 1.27 |
| O=P(O)(O)C(Cl)(Cl)P(=O)(O)O |  | -1.31 |

test: qHTS assay for small molecules that induce genotoxicity in human embryonic kidney cells expressing luciferase-tagged ATAD5 (AID 651632); conditions: HEK293T ATAD5-luciferase induction, 16 h; series mostly up to 83.3 µM; activation: at the top concentration; further: nearly all actives have a fitted effect of over 15% in size
Summary of the method: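 Concentration-response screen for ATAD5 upregulation in HEK293T luciferase reporter cells; 16 hr treatment at 37C, then luminescence after 30 min with Amplite at room temperature.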

| Compound | Potency | activation [%] |
| --- | --- | --- |
| C[C@]12N[C@H](Cc3ccccc31)c1ccccc12 | inactive |  |
| c1ccc(C2(c3ccccc3)CC2C2=NCCN2)cc1 (stereo not given) |  | -2.91 |
| CCCCCN(C)CCC(O)(P(=O)(O)O)P(=O)(O)O |  | 2.73 |
| O=P(O)(O)C(Cl)(Cl)P(=O)(O)O |  | -0.961 |

test: qHTS assay for small molecule agonists of the p53 signaling pathway - cell viability (AID 651633; calls by dose curve; further: nearly all actives have a fitted effect of over 30% in size); conditions: p53RE-bla HCT-116 viability, ATP luminescence, 16 h; series mostly up to 83.3 µM; activity change, negative = cytotoxicity: at the top concentration
Summary of the method: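 Viability counter-read: CellTiter-Glo luminescence (30 min, room temperature) in the same p53RE-bla plates. These plates had been exposed to compounds for 16 h at 37 C.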

| Compound | Potency | activity change, negative = cytotoxicity [%] |
| --- | --- | --- |
| C[C@]12N[C@H](Cc3ccccc31)c1ccccc12 | inactive |  |
| c1ccc(C2(c3ccccc3)CC2C2=NCCN2)cc1 (stereo not given) |  | -15.1 |
| CCCCCN(C)CCC(O)(P(=O)(O)O)P(=O)(O)O |  | 8.88 |

test: qHTS assay for small molecules that induce genotoxicity in human embryonic kidney cells expressing luciferase-tagged ATAD5 - cell viability (AID 651634; calls by dose curve; further: nearly all actives have a fitted effect of over 25% in size); conditions: HEK293T ATAD5-luc cells viability, CellTiter-Fluor, 15.5 h; series mostly up to 83.3 µM; activity, negative = cytotoxicity: at the top concentration
Summary of the method: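 15.5 hr compound or vehicle exposure of HEK293T cells expressing luciferase-tagged ATAD5 at 37C; live-cell protease activity is read by fluorescence after 30 min of CellTiter-Fluor.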

| Compound | Potency | activity, negative = cytotoxicity [%] |
| --- | --- | --- |
| C[C@]12N[C@H](Cc3ccccc31)c1ccccc12 | inactive |  |
| c1ccc(C2(c3ccccc3)CC2C2=NCCN2)cc1 (stereo not given) |  | 5.72 |
| CCCCCN(C)CCC(O)(P(=O)(O)O)P(=O)(O)O |  | 12 |
| O=P(O)(O)C(Cl)(Cl)P(=O)(O)O |  | 6.88 |

test: qHTS assay for small molecule disruptors of the mitochondrial membrane potential - cell viability (AID 720634; calls by dose curve;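 further: human HepG2 liver cancer cells; nearly all actives have a fitted effect of over 20% in size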); conditions: HepG2 viability, ATP luminescence (CellTiter-Glo), 1 h; series mostly up to 83.2 µM; activity change, negative = cytotoxicity: at the top concentration
Summary of the method: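 In this qHTS format, HepG2 cells plated overnight were pinned with compound, incubated 1 hr, and assayed for ATP luminescence with CellTiter-Glo after m-MPI dye addition.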

| Compound | Potency | activity change, negative = cytotoxicity [%] |
| --- | --- | --- |
| C[C@]12N[C@H](Cc3ccccc31)c1ccccc12 | inactive |  |
| CCCCCN(C)CCC(O)(P(=O)(O)O)P(=O)(O)O |  | 8.07 |
| O=P(O)(O)C(Cl)(Cl)P(=O)(O)O |  | -1.4 |

test: qHTS assay to test for compound auto fluorescence at 590 nm (red) in HepG2 cells (AID 720674); conditions: HepG2 autofluorescence, red 540/590 nm, 1 h; series mostly up to 46 µM; fluorescence, relative to Rose Bengal: at the top concentration
Summary of the method: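 1 hr compound incubation on HepG2 cells, 37 C, 5% CO2; plate read ex 540 nm / em 590 nm; intensities reported as Rose Bengal sodium equivalents.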

| Compound | outcome | fluorescence, relative to Rose Bengal [%] |
| --- | --- | --- |
| C[C@]12N[C@H](Cc3ccccc31)c1ccccc12 | inactive |  |
| c1ccc(C2(c3ccccc3)CC2C2=NCCN2)cc1 (stereo not given) |  | -0.83 |
| CCCCCN(C)CCC(O)(P(=O)(O)O)P(=O)(O)O |  | -0.0991 |
| O=P(O)(O)C(Cl)(Cl)P(=O)(O)O |  | -0.369 |

test: qHTS assay to test for compound auto fluorescence at 535 nm (green) in HepG2 cells (AID 720675); conditions: green autofluorescence 485/535 nm, 1 h; series mostly up to 46 µM; fluorescence, % of fluorescein control: at the top concentration

| Compound | fluorescence, % of fluorescein control [%] |
| --- | --- |
| c1ccc(C2(c3ccccc3)CC2C2=NCCN2)cc1 (stereo not given) | 0.0063 |
| CCCCCN(C)CCC(O)(P(=O)(O)O)P(=O)(O)O | 0.0019 |
| O=P(O)(O)C(Cl)(Cl)P(=O)(O)O | -0.0515 |

test: qHTS assay to test for compound auto fluorescence at 460 nm (blue) in HEK293 cells (AID 720678); conditions: blue autofluorescence 405/460 nm; series mostly up to 46 µM; fluorescence, % of triamterene: at the top concentration
Summary of the method: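 After cell attachment (4-5 hr, 37C), compounds were pinned onto HEK293 monolayers in 10% dialyzed FBS medium. The blue channel (405/460 nm) was read following overnight culture. Equivalency was calculated against triamterene.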

| Compound | Potency | fluorescence, % of triamterene [%] |
| --- | --- | --- |
| C[C@]12N[C@H](Cc3ccccc31)c1ccccc12 | inactive |  |
| c1ccc(C2(c3ccccc3)CC2C2=NCCN2)cc1 (stereo not given) |  | 0.0139 |
| CCCCCN(C)CCC(O)(P(=O)(O)O)P(=O)(O)O |  | -0.0342 |
| O=P(O)(O)C(Cl)(Cl)P(=O)(O)O |  | -0.199 |

test: qHTS assay to test for compound auto fluorescence at 590 nm (red) in HEK293 cells (AID 720679); conditions: red autofluorescence 540/590 nm; series mostly up to 46 µM; fluorescence, % of fluorescent control: at the top concentration
Summary of the method: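 Plates of HEK293 cells (10% dialyzed FBS) are treated with 23 nL compound or DMSO vehicle after a 4-5 hr attachment period, incubated overnight at 37C, and read for red fluorescence at 540/590nm.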

| Compound | outcome | fluorescence, % of fluorescent control [%] |
| --- | --- | --- |
| C[C@]12N[C@H](Cc3ccccc31)c1ccccc12 | inactive |  |
| CCCCCN(C)CCC(O)(P(=O)(O)O)P(=O)(O)O |  | 0.0992 |
| O=P(O)(O)C(Cl)(Cl)P(=O)(O)O |  | -0.0078 |

test: qHTS assay to test for compound auto fluorescence at 535 nm (green) in HEK293 cells (AID 720680); conditions: green autofluorescence 485/535 nm; series mostly up to 46 µM; fluorescence, % of fluorescein: at the top concentration

| Compound | Potency | fluorescence, % of fluorescein [%] |
| --- | --- | --- |
| C[C@]12N[C@H](Cc3ccccc31)c1ccccc12 | inactive |  |
| c1ccc(C2(c3ccccc3)CC2C2=NCCN2)cc1 (stereo not given) |  | -0.0962 |
| CCCCCN(C)CCC(O)(P(=O)(O)O)P(=O)(O)O |  | 0.0752 |

test: qHTS assay to test for compound auto fluorescence at 460 nm (blue) in HEK293 cell free culture (AID 720681); conditions: cell-free medium, autofluorescence 405/460 nm (blue); series mostly up to 46 µM; fluorescence, % of fluorescent control: at the top concentration
Summary of the method: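 Blue fluorescence (Ex 405/Em 460 nm, triamterene-equivalent) was read immediately after pin transfer of compound or DMSO into medium (DMEM, 10% FBS) without cells.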

| Compound | Potency |
| --- | --- |
| C[C@]12N[C@H](Cc3ccccc31)c1ccccc12 | inactive |
